Reference: PubChem BioAssay AID2293 (National Center for Advancing Translational Sciences (NCATS), 2010)
Active and inactive are the calls of the source. No rule for the calls is given here.

target: Lysosomal alpha-glucosidase (Homo sapiens) (UniProt P10253); experiment: Direct Measure of the Activation of Acid alpha-Glucosidase Catalytic Rate; details: purified enzyme, 4MU-alpha-Glc conversion, LC-MS; at 37.5 µM; stronger effect = higher value
Description: NIH Chemical Genomics Center [NCGC] NIH Molecular Libraries Probe Production centers Network [MLPCN] MLPCN Grant: 1R03MH084841-01 Assay Submitter (PI): Wei Zheng NCGC Assay Overview: Alpha-glucosidase is responsible for hydrolysis of terminal, non-reducing 1,4-linked alpha-D-glucose residues with release of alpha-D-glucose. It is a lysosomal hydrolase that is required for the degradation of a small percentage (1-3%) of cellular glycogen in human. Deficiency of this enzyme results in glycogen-storage disease type II (GSDII), also referred to as Pompe disease, an autosomal recessive disorder. Structurally normal glycogen is accumulated in lysosomes and cytoplasm in affected patients, primarily in muscle tissues. Excessive glycogen storage within lysosomes may interrupt normal functioning of other organelles and leads to cellular injury. In turn, this leads to enlargement and dysfunction of the entire organ involved (eg, cardiomyopathy and muscle weakness). It has reported that the improper folding and trafficking of alpha-glucosidase resulting from the genetic mutations may account for a significant number of Pompe patients. […]
The catalysis rate of the 4MU-alpha-Gluc substrate by acid alpha-glucosidase was measured using LC-MS. […] (5) Add 50 ul stop solution (1M NaOH and 1M Glycine mixture, pH 10) (6) Run LC-MS and integrate peaks to quantitate amount of product

Structure (SMILES)	substrate conversion
CCCN1CNc2c(c(=O)[nH]c(=S)n2CCc2ccc(OC)c(OC)c2)C1	28% (active)

same assay, conditions: purified enzyme, 4MU-alpha-Glc conversion, LC-MS; conversion; at 5 µM; stronger effect = higher value

Structure (SMILES)	substrate conversion
CCCN1CNc2c(c(=O)[nH]c(=S)n2CCc2ccc(OC)c(OC)c2)C1	20%
